# Test results: PubChem BioAssay (EPA / NIEHS)
# Active and inactive are the calls of the source. Rule for the calls: active = hit-call score of the fitted dose curve at least 0.9, where 1 is the maximum; inactive = score below 0.9.
# Read-out: Interleukin-8 (IL8), CXCL8 (gene 3576)
# Test: BSK_LPS_IL8: BioMAP Diversity Plus: LPS Assay for Interleukin-8 (IL8) Biomarker Activity (AID 2283078)
# Conditions: primary human HUVEC with PBMC; actives raise or lower the signal
# Method in brief: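 In this LPS system, chemical-treated human umbilical vein endothelium/PBMC co-cultures were harvested at 24 h for IL-8 ELISA.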
SMILES,outcome,AC50
O=C(O)C(Cl)(Cl)Cl,inactive,–
Oc1cccc2cccnc12,inactive,–
CC(=O)OC(c1ccccc1)C(Cl)(Cl)Cl (stereo unspecified),inactive,–
C[C@]12CCC(=O)C[C@@H]1CC[C@@H]1[C@@H]2CC[C@]2(C)[C@@H](O)CC[C@@H]12,inactive,–
COP(=S)(OC)Oc1ccc(Sc2ccc(OP(=S)(OC)OC)cc2)cc1,–,3.97 µM (active)
C(=NC1CCCCC1)=NC1CCCCC1,–,30.9 µM (active)
COc1cc(OC)nc(NC(=O)NS(=O)(=O)c2ncccc2C(=O)N(C)C)n1,inactive,–
CC12CC1(C)C(=O)N(c1cc(Cl)cc(Cl)c1)C2=O (stereo unspecified),inactive,–
COC(=O)c1sccc1S(=O)(=O)NC(=O)Nc1nc(C)nc(OC)n1,inactive,–
C=C(C)C(=O)[O][Sn]([CH2]CCC)([CH2]CCC)[CH2]CCC,–,0.38 µM (active)
CC(C)(C)c1cc(O)ccc1O,–,13.1 µM (active)
CC(C)(c1ccccc1)c1ccc(O)c(C(C)(C)c2ccccc2)c1,–,12 µM (active)
CCCCCCCCc1ccc(O)cc1,–,36.5 µM (active)
O=C(Nc1ccc2[nH]ccc2c1)c1cc2cc(F)ccc2n1Cc1cccc(F)c1,–,10.4 µM (active)
O=C(OC1CCCCC1)c1ccccc1C(=O)OC1CCCCC1,–,20.9 µM (active)
C=CC(=O)OCCCCCC(C)C,inactive,–
CC(C)(C)CC(C)(C)c1ccc(O)cc1,–,13.9 µM (active)
CCNc1nc(NC(C)(C)C)nc(SC)n1,inactive,–
CC(=O)[O][Hg][c]1ccccc1,–,6.47 µM (active)
Nc1cccc2ccccc12,inactive,–
ClCC(Cl)CCl,inactive,–
